Read-out in assay [1]: Transforming growth factor beta 1 (TGFb1), TGFB1 (gene 7040)
Kind of assay: BSK_KF3CT_TGFb1: BioMAP Diversity Plus: KF3CT Assay for Transforming growth factor beta 1 (TGFb1) Biomarker Activity (AID 2283072). As to conditions: primary human keratinocytes with fibroblasts; actives raise or lower the signal. The essentials: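 KF3CT co-culture (keratinocytes + fibroblasts), 24 h exposure → TGF-b1 ELISA → bidirectional fit, DMSO = baseline. Parallel SRB total-protein staining (0.1% SRB, 10% TCA fixation, 560 nm) for cytotoxicity.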

Read-out in assay [2]: C-C motif chemokine 2 (Homo sapiens) (UniProt P13500)
As to the kind of experiment: BSK_KF3CT_MCP1: BioMAP Diversity Plus: KF3CT Assay for Monocyte Chemoattractant Protein 1 (MCP1/CCL2) Biomarker Activity (AID 2283073). The note with it: primary human keratinocytes with fibroblasts; actives raise or lower the signal. The essentials:
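Human keratinocyte plus foreskin fibroblast primary co-culture exposed to chemical for 24 h. MCP-1 levels measured by ELISA. Bidirectional curve fitting relative to DMSO negative control as baseline.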

Read-out in assay [3]: Matrix Metallopeptidase 9 (MMP9), MMP9 (gene 4318)
As to the kind of experiment: BSK_KF3CT_MMP9: BioMAP Diversity Plus: KF3CT Assay for Matrix Metallopeptidase 9 (MMP9) Biomarker Activity (AID 2283074).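 On AC50: MMP9 protein level quantified by ELISA in the co-culture.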 The note with it: primary human keratinocytes with fibroblasts; actives raise or lower the signal. The essentials:
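ELISA read-out of MMP-9 at 24 h post-dosing in a co-culture of human skin keratinocytes and foreskin fibroblasts. Gain or loss of signal was fitted in both directions against DMSO.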

Read-out in assay [4]: urokinase plasminogen activator (uPA), PLAU (gene 5328)
As to the kind of experiment: BSK_KF3CT_uPA: BioMAP Diversity Plus: KF3CT Assay for urokinase plasminogen activator (uPA) Biomarker Activity (AID 2283075). The note with it: primary human keratinocytes with fibroblasts; actives raise or lower the signal. The essentials: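 Skin co-culture (keratinocytes + foreskin fibroblasts), human primary; 24 h post-dose; uPA by ELISA; gain/loss fit vs DMSO baseline.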

Read-out in assay [5]: CD40, CD40 (gene 958)
Kind of assay: BSK_LPS_CD40: BioMAP Diversity Plus: LPS Assay for CD40 Biomarker Activity (AID 2283076). The note with it: primary human HUVEC with PBMC; actives raise or lower the signal. The essentials: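 Primary human umbilical vein endothelial cells co-cultured with peripheral blood mononuclear cells, LPS-stimulated, were dosed with chemical and read 24 h later. CD40 levels were measured by ELISA and fitted bidirectionally against DMSO as negative control and baseline.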

Read-out in assay [6]: E-selectin (Homo sapiens) (UniProt P16581)
As to the kind of experiment: BSK_LPS_Eselectin: BioMAP Diversity Plus: LPS Assay for Eselectin Biomarker Activity (AID 2283077). The note with it: primary human HUVEC with PBMC; actives raise or lower the signal. An outline of the steps:
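Human umbilical vein endothelial cells co-cultured with peripheral blood mononuclear cells under LPS stimulation; E-selectin measured by ELISA 24 h after chemical dosing. Activity fitted bidirectionally against DMSO as negative control and baseline.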

Read-out in assay [7]: Interleukin-8 (IL8), CXCL8 (gene 3576)
As to the kind of experiment: BSK_LPS_IL8: BioMAP Diversity Plus: LPS Assay for Interleukin-8 (IL8) Biomarker Activity (AID 2283078). As to conditions: primary human HUVEC with PBMC; actives raise or lower the signal. The essentials:
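Human umbilical vein endothelial cells co-cultured with PBMC were stimulated with LPS; IL-8 levels were measured by ELISA 24 h after chemical dosing. Activity was fitted bidirectionally against DMSO as negative control and baseline.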

Assay [8] can be described thus: BSK_LPS_SRB: Viability Assessment in the BioMAP Diversity Plus: LPS Assay (AID 2283079).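 Further: total protein by sulforhodamine B absorbance as a cytotoxicity measure; measured one day after compound addition.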 The note with it: primary human HUVEC with PBMC. The essentials: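 Human umbilical vein endothelial cells co-cultured with PBMC (LPS system) were dosed for 24 h. Total protein was stained with 0.1% sulforhodamine B after 10% TCA fixation, read at 560 nm, and fitted bidirectionally against DMSO baseline.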

Read-out in assay [9]: Interleukin-1 alpha (IL1a), IL1A (gene 3552)
As to the kind of experiment: BSK_LPS_IL1a: BioMAP Diversity Plus: LPS Assay for Interleukin-1 alpha (IL1a) Biomarker Activity (AID 2283080). As to conditions: primary human HUVEC with PBMC; actives raise or lower the signal. The essentials:
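Human umbilical vein endothelial cells co-cultured with peripheral blood mononuclear cells were LPS-stimulated and exposed to test chemicals for 24 h. IL-1 alpha was quantified by ELISA, with bidirectional curve fitting against DMSO as the negative control and baseline.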

Read-out in assay [10]: Monocyte Chemoattractant Protein-1 (MCP1), CCL2 (gene 6347)
As to the kind of experiment: BSK_LPS_MCP1: BioMAP Diversity Plus: LPS Assay for Monocyte Chemoattractant Protein-1 (MCP1) Biomarker Activity (AID 2283081).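 On AC50: co-culture stimulated with LPS; secreted MCP-1 protein quantified by ELISA in culture supernatant.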 As to conditions: primary human HUVEC with PBMC; actives raise or lower the signal. An outline of the steps: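 HUVEC plus PBMC co-culture (human primary cells, LPS system) exposed to test chemical for 24 h; MCP-1 measured by ELISA. Bidirectional curve fitting against DMSO baseline; parallel SRB total-protein staining flags overt cytotoxicity.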

Each structure is given as a SMILES string. Where “and” joins values, the source holds several entries; their conditions need not be identical. Equal values may be shown once. Calls of active or inactive are those of the source. How the source made its calls: active means hit-call score of the fitted dose curve at least 0.9, where 1 is the maximum; inactive means score below 0.9.

For orientation: AC50 means the midpoint of the concentration-response curve, whichever way the signal moves.

Chain of E-selectin (Homo sapiens) (P16581 whole entry, looked up): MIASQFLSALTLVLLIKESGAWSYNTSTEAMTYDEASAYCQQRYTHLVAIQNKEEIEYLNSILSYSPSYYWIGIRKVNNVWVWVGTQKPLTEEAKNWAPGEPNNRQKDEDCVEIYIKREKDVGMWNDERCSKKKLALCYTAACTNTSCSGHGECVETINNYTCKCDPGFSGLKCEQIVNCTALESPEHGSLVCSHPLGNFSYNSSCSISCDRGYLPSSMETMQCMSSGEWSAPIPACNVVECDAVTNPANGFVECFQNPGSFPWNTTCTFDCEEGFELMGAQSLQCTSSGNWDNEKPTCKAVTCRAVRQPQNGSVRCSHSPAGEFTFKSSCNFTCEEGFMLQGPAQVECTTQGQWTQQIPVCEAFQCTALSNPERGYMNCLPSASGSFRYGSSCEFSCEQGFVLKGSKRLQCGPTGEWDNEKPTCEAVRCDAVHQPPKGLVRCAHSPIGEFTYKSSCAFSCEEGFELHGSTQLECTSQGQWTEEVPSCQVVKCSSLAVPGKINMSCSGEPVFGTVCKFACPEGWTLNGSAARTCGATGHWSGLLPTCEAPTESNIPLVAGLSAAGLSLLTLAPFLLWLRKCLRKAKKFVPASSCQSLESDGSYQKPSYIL

`O=C1OC2(c3ccccc31)c1ccc(O)c(Br)c1Oc1c2ccc(O)c1Br`: the AC50 is 4.66 µM (active) in [1]; 20 µM (active) in assay [2]; 20 µM (active) in assay [5]; 24.5 µM (active) in assay [6]; 20 µM (active) in assay [9]; 20 µM (active) in assay [10]. For the same molecule, the outcome in assay [3], in assay [4], in assay [7] and in assay [8] was inactive.
Turning to `C[C@@H]1CCN(C(=O)[C@H](CCCN=C(N)N)NS(=O)(=O)c2cccc3c2NC[C@H](C)C3)[C@@H](C(=O)O)C1`, the outcome in assay [1], in [2], in assay [3], in [4], in assay [5] and in [6] was inactive. Also, the result in assay [7], in assay [8], in assay [9] and in assay [10] was inactive.
Consider `CCOC(=O)C(C#N)=C(c1ccccc1)c1ccccc1`, for which the result in assay [2], in [3], in assay [4], in [5], in assay [6] and in assay [7] was inactive. Besides, the result in assay [8], in [9] and in [10] was inactive.
Take `CCCCN(CCCC)C(=O)N(CCCC)CCCC`: the AC50 was 5.42 µM (active) in assay [1]; 4.75 µM (active) in assay [2]; 10.3 µM (active) in [3]; 7.68 µM (active) in assay [4]; 20 µM (active) in [5]; 20 µM (active) in assay [6]. The half-maximal activity concentration (AC50) in assay [8] is 30.2 µM (active); in assay [9], 20 µM (active); in [10], 20 µM (active). For the same molecule, the outcome in [7] was inactive.
As to `CC1(C)CCC[C@]2(C)[C@H]3CCO[C@]3(C)CC[C@@H]12`, the AC50 in assay [2] was 33.9 µM (active) and 30.7 µM (active); in [3] it was 36.7 µM (active) and 35.6 µM (active); in assay [4], 36.6 µM (active) and 37.8 µM (active). Further, the result in assay [5], in [6], in assay [7], in assay [8], in assay [9] and in assay [10] was inactive.
For the molecule `CS(=O)(=O)OCCCCOS(C)(=O)=O`, the result in assay [1], in assay [2], in [3], in [4], in assay [5] and in assay [6] was inactive. Also, the outcome in [7], in [8], in assay [9] and in [10] was inactive.
`O=C(Nc1ccc2c(O)c(N=Nc3ccc(N=Nc4ccc(S(=O)(=O)O)cc4)cc3)c(S(=O)(=O)O)cc2c1)c1ccccc1`: the result in [2], in [3], in assay [4], in assay [5], in assay [6] and in assay [7] was inactive. Moreover, the result in assay [8], in assay [9] and in assay [10] was inactive.
For the molecule `CN(C)C(=O)Nc1ccc(Oc2ccc(Cl)cc2)cc1`, the outcome in assay [1], in [2], in assay [3], in [4], in [5] and in [6] was inactive. Besides, the outcome in assay [7], in assay [8], in [9] and in assay [10] was inactive.
For the molecule `CCC(C)c1cc([N+](=O)[O-])cc([N+](=O)[O-])c1OC(=O)OC(C)C` (configuration not stated), the half-maximal activity concentration (AC50) in [1] was 20 µM (active); in assay [3] it was 20 µM (active); in assay [4], 20 µM (active); in assay [5], 7.3 µM (active); in assay [6], 15 µM (active); in [7], 29.7 µM (active). Also, the half-maximal activity concentration (AC50) in assay [8] is 11.9 µM (active); in assay [9], 29.5 µM (active); in [10], 14.3 µM (active). Also, the outcome in assay [2] was inactive.
For the molecule `C1=CC2C3C=CC(C3)C2C1` (configuration not stated), the outcome in assay [1], in [2], in assay [3], in [4], in [5] and in assay [6] was inactive. Also, the result in assay [7], in [8], in assay [9] and in [10] was inactive.
On to `CC(C)(C)CC(C)(C)c1ccc(OCCOCC[N+](C)(C)Cc2ccccc2)cc1`, for which the AC50 in assay [1] is 3.38 µM (active); in assay [2], 8.05 µM (active); in [3], 5 µM (active); in assay [4], 5 µM (active); in assay [5], 7.8 µM (active); in [6], 7.56 µM (active). Moreover, the concentration at half-maximal activity (AC50) is 6.61 µM (active) in assay [7], 8.5 µM (active) in assay [8], 5 µM (active) in [9] and 7.38 µM (active) in [10].

The values are drawn from PubChem BioAssay (EPA / NIEHS).
